This note sets out measurements from PubChem BioAssay (Tox21).

Where “and” joins values, the source holds several entries; their conditions need not be identical. Identical values can stand only once. Inconclusive results are not listed. Where a call stands in place of a potency, no number is given. A structure can be active in one record and inactive in another. Calls of active or inactive are those of the source. Calls follow the shape of the dose curve; as a rule, active = well fitted activation curve with a large enough effect in the signal ratio in the repeat runs (not every such curve was filed as active); inconclusive = weak or mixed curves; inactive = flat fitted curve, though single readings scatter; the % refers to the signal ratio.
Potency is read from the fitted curve at half-maximal effect.

This test in a line: p53 small molecule agonists, cell-based qHTS assay (AID 1963582). Conditions: HCT-116 p53RE-bla reporter, beta-lactamase FRET ratio, 16 h; series mostly up to 66 µM; activation: at the top concentration. An excerpt:
National Center for Advancing Translational Sciences [NCATS]
Division of Preclinical Innovation [DPI]
U.S. Environmental Protection Agency [EPA]
National Institutes of Environmental Health Sciences [NIEHS]
National Toxicology Program [NTP]
U.S. Food and Drug Administration [FDA]
p53, a tumor suppressor protein, is activated following cellular insult, including DNA damage and other cellular stresses. The activation of p53 regulates cell fate by inducing DNA repair, cell cycle arrest, apoptosis, or cellular senescence. The activation of p53, therefore, is a good indicator of DNA damage and other cellular stresses. […] The activation of the reporter gene under culture conditions can be detected by fluorescence intensity. This cell line was used to screen the Tox21 10K compound library in a 1536-well plate format and to identify agonists that activate the p53 signaling pathway.
Tox21 Assay Protocol Summary:
The p53RE-bla cells were dispensed at 4,000 cells/5 ul/well in 1536-well black wall/clear bottom plates using a Multidrop dispenser. After the assay plates were incubated at a 37 C/5% CO2 incubator for 5 hours, 23 nL of compounds dissolved in DMSO, positive controls or DMSO only was transferred to the assay plate by a pin tool. The plates were incubated at 37 C for 16 hours. After 1 uL of LiveBLAzerTM B/G FRET substrate was added using a Flying Reagent Dispenser, the plates were incubated at room temperature for 2 hours, and fluorescence intensity was measured by an Envision plate reader.
`NNc1ccc(C(=O)O)cc1`: the Potency entry is “inactive”. Consider `CCCCCCC(C)O` (stereo not given), for which the “activation” value is -0.104% (inactive). Same read-out and setting: the same measure for `CC(=O)CC(C)(C)O`: -0.024% (inactive).

With `c1ccc2c(c1)c1cccc3ccc4cccc2c4c31`, the Potency is 45.4 µM (active) and inactive.

For `CCCCN(CCCC)CCCC`, the Potency entry was “inactive”. The same measure, in the same setting: the entry for `C/C=C(C)/C=C/C=C(C)C` is “inactive”.

Take `O=C(Cl)c1c(Cl)c(Cl)c(C(=O)Cl)c(Cl)c1Cl`: the Potency entry was “inactive”. On to `O=C1O[C@H]([C@@H](O)CO)C(O)=C1O`, for which the Potency entry is “inactive”. With `CC1=C(/C=C/C(C)=C/C=C/C(C)=C/C(=O)O)C(C)(C)CCC1`, the “activation” value was -0.383% [at 30.3 µM] (inactive). `Cc1c(N(C)CS(=O)(=O)O)c(=O)n(-c2ccccc2)n1C`: the Potency result was “inactive”. Same read-out and setting: the same measure for `CC(=O)Nc1nnc(S(N)(=O)=O)s1`: “inactive”. On the same count and under the same terms, the entry for `Cc1cc(=O)n(-c2ccccc2)n1C` is “inactive”; for `O=[N+]([O-])c1ccccc1C(F)(F)F` it is “inactive”; for `Cc1ccc(Cl)cc1` it is “inactive”. On the same count and under the same terms, the entry for `CC(C)[N+](C)(CCOC(=O)C1c2ccccc2Oc2ccccc21)C(C)C` is “inactive”. For `CCC(C)C=O` (stereo not given), the Potency result was “inactive”. Still for that read-out and setting: the same measure for `O=CCCCC=O`: “inactive”. As for `COC(=O)c1ccc(C=O)cc1`, the “activation” value was 0.646% (inactive). `CC(=O)Nc1ccc(C(=O)O)cc1`: the Potency entry is “inactive”. Same read-out and setting: the entry for `CCCCCCCCCCN` is “inactive”. The same measure, in the same setting: the same measure for `CC1(C)OC(=O)NC1=O`: “inactive”. Still for that read-out and setting: the same measure for `CC(=O)OCc1ccc2c(c1)OCO2`: “inactive”; for `CCOC(=O)C1OC1c1ccccc1` (stereo not given): “inactive”; for `O=C(O)CN(CC(=O)O)CC(=O)O`: “inactive”. Take `C[C@]12C=CC(=O)C=C1CC[C@@H]1[C@@H]2C(=O)C[C@@]2(C)[C@H]1CC[C@]2(O)C(=O)CO`: the Potency entry is “inactive”. Same read-out and setting: the same measure for `NC(=O)c1cnccn1`: “inactive”. Take `Cc1ccc(S(=O)(=O)NCl)cc1`: the Potency entry is “inactive”.

For `O=c1n(CC2CO2)c(=O)n(CC2CO2)c(=O)n1CC1CO1` (stereo not given), the Potency was 18.1 µM (active) and 20.4 µM (active). On the same count and under the same terms, the same measure for `OCC(O)CS` (stereo not given): “inactive”. On the same count and under the same terms, the entry for `CNC(=O)Oc1ccc2c(c1)[C@]1(C)CCN(C)[C@@H]1N2C` is “inactive”.

As to `C=C(C)CC(C)(C)C`, the Potency result is “inactive”.

Take `CCc1cccc(CC)c1N`: the Potency entry was “inactive”.

With `CN/C(=C\[N+](=O)[O-])NCCSCc1csc(CN(C)C)n1`, the Potency entry was “inactive”. Still for that read-out and setting: the entry for `CC(=O)c1ccc(O)cc1` is “inactive”; for `CCCCCCCCCCCCCC(=O)O` it is “inactive”. Same read-out and setting: the same measure for `CC(C)CC(C)CC(O)CC(C)C` (stereo not given): “inactive”. In the case of `CC(C)(C)[C@@H](O)[C@@H](Cc1ccc(Cl)cc1)n1cncn1`, the “activation” value is -1.69% (inactive). Consider `C=CCNC(N)=S`, for which the Potency result is “inactive”. Take `CN(C)C=O`: the Potency entry is “inactive”. Still for that read-out and setting: the same measure for `Nc1ccc(S(N)(=O)=O)cc1`: “inactive”.
